# In PubChem BioAssay (NCI):
# About 79,000 compounds went through this panel and 15% of them were active in at least one assay; those are over-represented in the sample as a whole. Unmarked numbers belong to inactive results. Activity calls are given as the source filed them. No stated cut-off is given here; in the data, active means growth inhibition above about 70%; inactive means the rest.
# Assay: NCI Yeast Anticancer Drug Screen. Data for the wt2 strain (AID 169);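 further: 0% = growth of vehicle-treated yeast cultures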
# Conditions: S. cerevisiae wt2 strain growth inhibition; at 100.0 µM; hits give high values
# Method in brief: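 Inhibition of yeast growth was determined after compound treatment, normalised to controls receiving only vehicle.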
row,Compound,growth inhibition
1,O=C1/C(=C/c2ccccc2)CCCC1CN1CCCCC1 (stereo not given),87% (active)
2,C#CCN(Cc1ccc2nc(N)[nH]c(=O)c2c1)c1ccc(C(=O)NC(CCC(=O)O)C(=O)O)cc1 (stereo not given),28%
3,CCOC1(c2cccc([N+](=O)[O-])c2)c2ccccc2Oc2ccccc21,4%
4,O=C(O)CNC(=S)Nc1ccccc1,88% (active)
5,C[Si](C)(C)/C=C/CCNC(C#N)c1ccccc1 (stereo not given),95% (active)
6,CCCCCCCCCCCCCCCCOP(=O)(O)OCC(N)C(=O)O (stereo not given),48%
7,CC1=C(C(=O)NCc2ccccc2)C(c2ccccc2)C(C(=O)NCc2ccccc2)=C(C)N1,91% (active)
8,O=[N+]([O-])c1cc(S(=O)(=O)Nc2ccccc2)ccc1Nc1ccccc1,83% (active)
9,COc1cc2ccnc(-c3c4ccccc4c(N)c4c(OC)c(OC)ccc34)c2cc1OC,47%
10,CCOC(=O)C(Br)C(Br)c1ccccc1Cl (stereo not given),99% (active)
11,CCOC(=O)C1=C(C)NC(C)=C(C(=O)OCCNC(=O)c2ccc(N=[N+]=[N-])cc2)C1c1ccccc1C(F)(F)F (stereo not given),19%
12,COc1c(O)c(C=O)c(Br)c(C=O)c1O,89% (active)
13,Cc1c(C)c(C)c(CSC(=N)N)c(C)c1C,99% (active)
14,O=C(CSC(=S)N1CCCCC1)Nc1nc2c(s1)CCCC2,88% (active)
15,CNC(=O)OCc1c(COC(=O)NC)c(-c2ccc(Cl)cc2)n2c1CCC2,97% (active)
16,CC(=O)OC1CC2C(C)(C)C(=O)C=C[C@]2(C)C2CCC3(C)C(=CCC3[C@H](CO)C[C@H](O)C(=O)C(C)(C)O)[C@]12C (stereo not given in full),95% (active)
17,CCCCCCOC(=O)NCCOC(=O)Nc1ccccc1,-2%
18,Cc1nc(Nc2ccccc2[N+](=O)[O-])sc1C(=O)CC(=O)C(=O)Nc1c(C(C)C)cccc1C(C)C,0%
19,O=[N+]([O-])c1cccc2nc3ccccc3c(NCCCn3ccnc3[N+](=O)[O-])c12,88% (active)
20,CCCCCCC(O)CNCc1ccnc2ccc(OC)cc12 (stereo not given),28%
21,Cc1c2cccc(Sc3ccccc3)c2c2c3c(cccc13)[S+](c1ccccc1)C2 (stereo not given),86% (active)
22,C=C1CCC(O)C/C1=C/C=C1\CCCC2(C)C1CCC2C(C)CCCC(C)C (stereo not given),22%
23,NC1=NNC2(C(N)=N1)c1ccccc1-c1ccccc12,97% (active)
24,COC(=O)NC1C(C)OC(OC2C/C=C(/C)C3C=CC4C(OC5CC(OC6CC(O)C(OC7CC(O)C(OC)C(C)O7)C(C)O6)C(O)C(C)O5)C(C)CC(C)C4C3(C)/C(O)=C3\C(=O)OC4(CC(C)C(CO)=CC4/C=C\2C)C3=O)CC1(C)[N+](=O)[O-] (stereo not given),-21%
25,COc1ccc(N=CN(C)C)c(C)c1,96% (active)
26,O=C(Oc1ccc2c(c1)CN(Cc1ccccc1)CO2)c1ccccc1,40%
27,CN(C)[C@@H]1C(=O)C(C(N)=O)=C(O)[C@@]2(O)C(=O)C3=C(O)c4c(O)cccc4C[C@H]3C[C@@H]12,99% (active)
28,O=[N+]([O-])c1ccc2c(c1)/C(=N/N=C1c3ccccc3Cc3ccccc31)c1cc([N+](=O)[O-])cc([N+](=O)[O-])c1-2,94% (active)
29,Cc1nc2c(Br)cc(Br)cc2c(=O)n1-c1ccccc1NC1OCC(O)C(O)C1O (stereo not given),96% (active)
30,Cc1cc(N(CCOS(C)(=O)=O)CCOS(C)(=O)=O)ccc1C=Nc1ccc(-c2nc(Cc3ccccc3)sc2C)cc1,98% (active)
